Results published in the antibiotic and cytotoxicity screens of Wong et al. (2023).
Among all 39,000 compounds or so, about 1,500 (3.8%) were called active. Many of the other results were omitted from the sample, so actives are more common in it than they were.

tested on: HSkMC (human skeletal muscle cells); assay: cytotoxicity call (relative viability < 0.9); settings: 10 µM

SMILES	cytotoxicity call
Nc1nc(=O)n([C@@H]2CS[C@H](CO)O2)cc1F	inactive
C=CCC[C@@H](Cc1ccc(F)cc1)C(=O)OC[C@H](Cc1c[nH]c2ccccc12)NC(=O)[C@@H](CC=C)CC(=O)N[C@H](CO)Cc1ccccc1	inactive
COc1cc2nc(N3CCCN(Cc4ccccc4)CC3)nc(NC3CCN(Cc4ccccc4)CC3)c2cc1OC	inactive
Cc1cc(C(=O)Nc2cccc3c2O[C@@H](CN(C)S(=O)(=O)c2cn(C)cn2)[C@H](C)CN([C@H](C)CO)C3=O)n(C)n1	inactive
COc1ccc(NC(=O)N2C[C@@H](O)COC[C@@H]3O[C@H](CC(=O)NC4Cc5ccccc5C4)CC[C@H]32)cc1	inactive
C[C@H](CO)N1C[C@H](C)[C@@H](CN(C)Cc2ccc(C(F)(F)F)cc2)OCc2ccccc2-c2c(n(C)c3ccccc23)C1=O	inactive
C[C@H]1CN([C@@H](C)CO)C(=O)Cc2cc(NS(=O)(=O)c3ccc(F)cc3)ccc2O[C@@H]1CN(C)Cc1ccc(Cl)c(Cl)c1	inactive
CCCNC(=O)C[C@H]1CC[C@H]2[C@@H](COc3ccc(NS(=O)(=O)c4ccccc4C)cc3C(=O)N2C)O1	inactive
COc1ccccc1C#Cc1ccc2c(c1)O[C@@H](CN(C)Cc1cccnc1)[C@@H](C)CN([C@@H](C)CO)S2(=O)=O	inactive
O=C(C[C@@H]1C=C[C@@H](NC(=O)c2ccc(F)cc2)[C@H](CO)O1)NCc1ccncn1	inactive
O=C(C[C@@H]1C=C[C@H](NC(=O)Nc2ccc3c(c2)OCO3)[C@H](CO)O1)NCCCN1CCOCC1	inactive
C[C@H]1CCCCO[C@H](CN(C)C(=O)CCC(F)(F)F)[C@@H](C)CN([C@@H](C)CO)C(=O)c2cc(NC(=O)CCC(F)(F)F)ccc2O1	inactive
Cc1c(CN2CCN(C(=O)[C@H](C)O)CC2)sc2c(N3CCOCC3)nc(-c3cnc(N)nc3)nc12	active
Cc1noc(C)c1S(=O)(=O)N(C)C[C@@H]1OCCCC[C@@H](C)Oc2ccc(NC(=O)Nc3ccccc3)cc2C(=O)N([C@@H](C)CO)C[C@@H]1C	inactive
Cc1noc(C)c1S(=O)(=O)Nc1ccc2c(c1)CC(=O)N([C@@H](C)CO)C[C@@H](C)[C@@H](CN(C)S(=O)(=O)c1ccccc1)O2	inactive
O=C(CN1CCOCC1)NCC[C@H]1CC[C@H](NC(=O)c2ccccc2F)[C@H](CO)O1	inactive
C[C@H]1CN([C@@H](C)CO)C(=O)c2cc(NS(=O)(=O)c3ccc(Cl)cc3)ccc2O[C@@H]1CN(C)Cc1ccc(Oc2ccccc2)cc1	active
C[C@H]1CN([C@@H](C)CO)C(=O)Cc2cc(NC(=O)CCC(F)(F)F)ccc2O[C@H]1CN(C)S(=O)(=O)c1ccccc1	inactive
C[C@@H]1CCCCO[C@H](CN(C)Cc2ccccc2)[C@@H](C)CN([C@@H](C)CO)C(=O)c2cc(NC(=O)Nc3cccc4ccccc34)ccc2O1	active
COc1ccc(C(=O)O)c(O)c1OC	inactive
Cc1noc(C)c1NC(=O)N(C)C[C@H]1Oc2ccc(NS(C)(=O)=O)cc2CC(=O)N([C@H](C)CO)C[C@@H]1C	inactive

SMILES	cytotoxicity call
COc1ccc(CN(C)C[C@H]2OCCCC[C@H](C)Oc3ccc(NC(=O)Cc4ccccc4)cc3C(=O)N([C@@H](C)CO)C[C@H]2C)cc1	inactive
C[C@@H]1CN([C@H](C)CO)C(=O)Cc2cc(NC(=O)Nc3ccc(C(F)(F)F)cc3)ccc2O[C@@H]1CN(C)Cc1ccncc1	inactive
C[C@@H]1CCCCO[C@@H](CN(C)S(=O)(=O)c2ccccc2)[C@H](C)CN([C@@H](C)CO)C(=O)c2cc(NS(C)(=O)=O)ccc2O1	inactive
Cc1noc(C)c1NC(=O)Nc1ccc2c(c1)C(=O)N([C@H](C)CO)C[C@@H](C)[C@H](CN(C)Cc1ccc(-c3ccccc3)cc1)O2	inactive
CN1CCN(C(=O)C[C@H]2CC[C@@H]3[C@H](COC[C@H](O)CN3C(=O)Nc3ccc4c(c3)OCO4)O2)CC1	inactive
CCCC#Cc1cnc2c(c1)C(=O)N([C@H](C)CO)C[C@@H](C)[C@H](CN(C)S(=O)(=O)c1cccc(OC)c1)O2	inactive
C[C@H](CO)N1C[C@H](C)[C@H](CN(C)C(=O)Nc2ccccc2)OCCCC[C@H](C)Oc2ccc(NS(=O)(=O)c3ccc(Cl)cc3)cc2C1=O	inactive
C[C@H](CO)N1C[C@H](C)[C@@H](CN(C)Cc2ccc(C(F)(F)F)cc2)Oc2ccc(NS(=O)(=O)c3ccc(Cl)cc3)cc2CC1=O	inactive
C[C@@H]1CN([C@@H](C)CO)C(=O)c2cccc(NC(=O)Nc3ccccc3)c2O[C@H]1CN(C)Cc1ccc(Cl)c(Cl)c1	inactive
CC(C)Oc1cccc(-n2c(CCc3c[nH]c4ccc(Br)cc34)nc3ccccc3c2=O)c1	active
COc1ccc(C#Cc2ccc3c(c2)[C@@]2(C(=O)N3C(=O)N[C@@H](C)c3ccccc3)[C@H](c3ccc(OCCO)cc3)N3[C@H](c4ccccc4)[C@H](c4ccccc4)OC(=O)[C@H]3[C@@H]2C(=O)O)cc1	active
CCOC(=O)CCCCCCCCCCCC[C@@H]1C=CCC1	inactive
C[C@H]1CN([C@@H](C)CO)C(=O)c2cccc(NC(=O)CCCCCC(=O)Nc3ccccc3N)c2O[C@@H]1CN(C)Cc1ccc(-c2ccccc2)cc1	active
CC(C)(C)[S@@](=O)N1Cc2cc(C(=O)NCCc3ccncc3)nc(-c3cccc(-c4ccc(C#N)cc4)c3)c2[C@H]1CCO	inactive
COc1ccc(S(=O)(=O)N(C)C[C@@H]2Oc3ccc(N(C)C)cc3CC(=O)N([C@@H](C)CO)C[C@H]2C)cc1	inactive
C[C@H]1CN([C@@H](C)CO)C(=O)c2cc(NC(=O)Nc3ccc(F)cc3)ccc2O[C@H]1CN(C)Cc1ccc(-c2ccccc2)cc1	inactive
C[C@H]1CN([C@@H](C)CO)C(=O)c2cc(NS(=O)(=O)c3ccc(F)cc3)ccc2O[C@H]1CN(C)Cc1ccc(Oc2ccccc2)cc1	inactive
C[C@@H]1CN([C@H](C)CO)C(=O)Cc2cc(NS(=O)(=O)c3ccccc3)ccc2O[C@@H]1CN(C)Cc1ccc(Cl)c(Cl)c1	active
C[C@@H]1CN([C@@H](C)CO)C(=O)Cc2cc(NC(=O)Nc3ccc(F)cc3)ccc2O[C@H]1CN(C)Cc1ccc(C(F)(F)F)cc1	inactive
CC(C)c1c(O)ccc2c1CC[C@H]1C(C)(C)CCC[C@]21C	active
COCCNC(=O)C[C@@H]1CC[C@H]2[C@@H](COC[C@@H](O)CN2C(=O)Nc2ccc3c(c2)OCO3)O1	inactive

SMILES	cytotoxicity call
C=CC[C@H](CC(=O)N(CCO)Cc1ccccc1)C(=O)N[C@H](COC(=O)[C@H](CC=C)NC(=O)OCC1c2ccccc2-c2ccccc21)C(C)(C)C	inactive
C[C@@H]1CCCCO[C@@H](CN(C)C(=O)Nc2ccc(C(F)(F)F)cc2)[C@@H](C)CN([C@H](C)CO)C(=O)c2cc(NC(=O)Nc3cccc4ccccc34)ccc2O1	inactive
C[C@H]1CN([C@@H](C)CO)C(=O)c2cc(NS(C)(=O)=O)ccc2O[C@@H]1CN(C)S(=O)(=O)c1ccc(Cl)cc1	inactive
C[C@@H]1CN([C@@H](C)CO)C(=O)c2cc(NC(=O)Nc3ccccc3)ccc2O[C@@H](C)CCCCO[C@@H]1CN(C)CC1CCCCC1	active
C[C@@H]1CN([C@@H](C)CO)C(=O)c2cc(NC(=O)Nc3ccc(C(F)(F)F)cc3)ccc2O[C@H]1CN(C)Cc1ccccc1	active
COc1ccccc1S(=O)(=O)N[C@H]1CC[C@@H](CCNC(=O)C2CC2)O[C@@H]1CO	inactive
C[C@H](CO)N1C[C@H](C)[C@@H](CN(C)Cc2ccc3c(c2)OCO3)Oc2ccc(NC(=O)Cn3cnnn3)cc2CC1=O	inactive
Cc1oc(C(C)(C)C)cc1C(=O)Nc1ccc(C(C)C)cc1	inactive
COc1ccc(-c2cnc3c(c2)C(=O)N([C@H](C)CO)C[C@@H](C)[C@H](CN(C)C(=O)Cc2cccnc2)O3)cc1	inactive
C[C@@H]1CN([C@H](C)CO)C(=O)Cc2cc(NS(=O)(=O)c3ccccc3)ccc2O[C@H]1CN(C)S(=O)(=O)c1cccs1	inactive
C[C@@H]1CN([C@@H](C)CO)C(=O)c2cccc(NC(=O)Nc3cccc4ccccc34)c2O[C@H]1CN(C)C(=O)Nc1ccccc1	active
CCCC#Cc1cnc2c(c1)C(=O)N([C@@H](C)CO)C[C@@H](C)[C@H](CN(C)S(=O)(=O)c1cccc(OC)c1)O2	inactive
C[C@@H]1CN([C@H](C)CO)C(=O)c2cccc(NC(=O)c3nc4ccccc4s3)c2O[C@H]1CN(C)Cc1ccc(C(F)(F)F)cc1	active
C[C@H](CO)N1C[C@H](C)[C@@H](CN(C)C(=O)NC2CCCCC2)Oc2ccc(NC(=O)Nc3ccc(C(F)(F)F)cc3)cc2CC1=O	inactive
C[C@H](CO)N1C[C@H](C)[C@@H](CN(C)C(=O)Nc2cccc3ccccc23)Oc2c(NC(=O)c3nc4ccccc4s3)cccc2C1=O	active
CN(C)c1nc(SCCO)nc(N(C)C)n1	inactive
Cc1noc(C)c1S(=O)(=O)Nc1ccc2c(c1)C(=O)N([C@H](C)CO)C[C@H](C)[C@@H](CN(C)S(=O)(=O)c1ccccc1)O2	inactive
CC(C)=CCCC(C)(O)C1CC=C(C)CC1 (stereo not drawn)	active
C[C@@H]1CN([C@@H](C)CO)C(=O)c2cccc(NC(=O)Nc3ccccc3)c2O[C@@H]1CN(C)C(=O)Nc1ccc(C(F)(F)F)cc1	inactive
C[C@H](CO)N1C[C@H](C)[C@H](CN(C)Cc2ccc(Oc3ccccc3)cc2)Oc2ccc(NC(=O)NC3CCCCC3)cc2C1=O	inactive
C[C@@H]1CCCCO[C@@H](CN(C)C(=O)Nc2ccc(C(F)(F)F)cc2)[C@H](C)CN([C@@H](C)CO)C(=O)c2cc(NS(=O)(=O)c3ccc(Cl)cc3)ccc2O1	inactive
